The campaign covered roughly 48,000 compounds. About 13,000 (27%) showed an effect of 50% or more. Some of the results follow.

The test system of the assay is Wolbachia pipientis. In words: Anti-Wolbachia Cell-Based Screen. The conditions noted are these: 5 µM. Further details: scale not given: in the data most compounds retested in dose-response had high values. Format: functional.
Take `Cn1ccnc1C(=O)N1CCC2(CCCN2CC2CC2)CC1.O=C(O)C(F)(F)F`: the “Percent Effect” value is 5.734%.
As for `CCOc1ccc(C(=O)N(C)Cc2nccn2CC(F)(F)F)cc1`, the figure is 117.2%.
In the case of `O=C(NCc1nnc2n1CCCC2)N(Cc1ccccc1F)C1CC1` it was -10.57%.
In the case of `CO[C@H]1COCCN(C(=O)c2ccc(C(F)(F)F)cc2)C1` it was -0.5949%; in that of `CN1C(=O)C2(CCN(S(=O)(=O)C3CC3)CC2)c2ccccc21`, -8.422%.
In the case of `O=C(NCC1(CO)CC1)c1nnn(-c2ccc(F)cc2)c1C1CC1`, the “Percent Effect” value amounted to -10.21%.
In the case of `COCc1c(C(=O)O)nnn1Cc1cccc(C(F)(F)F)c1`, the “Percent Effect” value is 8.575%.
As to `Cn1cc(CN2CCN(Cc3nccn3C)CC2)cn1`, the “Percent Effect” value turned out to be -17.17%.
As for `Cc1cccc(C(=O)NCCNS(=O)(=O)c2cccs2)c1C`, the figure is -10.16%.
As to `Cc1ccc(CN2CCn3cc(CN4CCN(C)CC4)nc3C2)cc1.O=C(O)C(F)(F)F.O=C(O)C(F)(F)F.O=C(O)C(F)(F)F`, the “Percent Effect” value turned out to be 108%.
For the molecule `c1cc(CN2CCCC(c3ccnc4nccn34)C2)ccn1` (configuration not stated), the “Percent Effect” value is given as 150%.
For `COc1ccccc1OCC(=O)Nc1ncccc1OC(F)F`, the “Percent Effect” value is listed as -1.305%.
Consider `CCN1CCc2c(sc3c2C(=O)NC(/C=C/c2ccco2)N3)C1` (configuration not stated), for which the “Percent Effect” value worked out at 144%.
For `CNC(=O)CCc1cc(C)nc(C2CCCCN2)n1` (configuration not stated), the “Percent Effect” value was 122.2%.
As for `COc1ccc(CN(Cc2cnc(N)nc2)CC2CCCO2)c(OC)c1.O=C(O)CC(O)(CC(=O)O)C(=O)O` (configuration not stated), the figure is 113.1%.
As for `O=C(N[C@@H]1CN(Cc2ccoc2)[C@@H]2CCCO[C@@H]21)C1CC1.O=C(O)C(F)(F)F`, the figure is 105.3%; as for `CCC[C@H]1CN(Cc2nccn2C)C[C@@H]1NC(=O)C1(COC)CCC1`, -15.87%.
As for `CCC(CC)N(Cc1cc(=O)n(C)c(=O)n1C)C1CC1`, the “Percent Effect” value is -2.422%.
As to `O=C(NCCSC1CCCC1)c1cnccn1`, the “Percent Effect” value is reported as 5.351%.
As for `O=C(NCCn1ccc(-c2ccccn2)n1)C1CCC1`, the “Percent Effect” value was found to be 100.8%.
In the case of `CC1(C(=O)NCc2cccc(C(F)(F)F)c2)CCOCC1` it was 102.7%; in that of `CCN(CC)c1ccc(NC(=O)N2CCc3sccc3C2)cn1`, -4.731%; in that of `CCNC(=O)CCc1c(C)nc2cc(O)nn2c1C`, 5.527%.
Consider `CCOC(=O)NC(CNC(=O)c1cn(C)cn1)CC(C)C` (configuration not stated), for which the “Percent Effect” value is reported as -4.121%.
`Cn1nc(C(=O)N2CCSCC2)cc1NC(=O)c1ccco1`: the “Percent Effect” value is recorded as 98.85%.
Consider `CCC(=O)N1CC[C@H]2[C@H](C[C@@H](Cn3cccn3)N2c2nccs2)C1.O=C(O)C(F)(F)F.O=C(O)C(F)(F)F`, for which the “Percent Effect” value amounted to 119.1%.
With `COCc1nc(-c2ccc(S(=O)(=O)N3CCCC3)cc2)cs1`, the “Percent Effect” value is given as -8.912%.
On to `c1ccc(-c2cnn3cc(CN4CCC5(CCO5)CC4)cnc23)cc1`, for which the “Percent Effect” value is given as -14.3%.
In the case of `N#CC1COCCN1C(=O)c1cccc2cc[nH]c12` (configuration not stated) it was 105.1%; in that of `COCCCNC(=O)CN(C)Cc1ccc(F)cc1Cl`, -11.13%.
In the case of `CCn1c(CN(C)C(=O)c2ccc(O)nc2)nc2ccccc21` it was -29.68%; in that of `CC[C@@H](C)[C@@H](N)C(=O)Nc1cccc(-c2cnc(N(C)C)nc2)c1`, 111.5%; in that of `O=C(O)C(F)(F)F.O=C1NC2(CCN(CC3CC3)CC2)CC1c1ccccc1` (configuration not stated), -3.708%.
Turning to `Cc1cc(C)cc(S(=O)(=O)NCC2CNCCOC2)c1` (configuration not stated), the “Percent Effect” value was 5.985%.
Consider `CCC(NC(=O)c1cnc(N(C)C)nc1C)c1ccncc1` (configuration not stated), for which the “Percent Effect” value is -21.92%.
Take `Cc1cnn(C2CCCN(C(=O)COc3ccc(C(N)=O)cc3)C2)c1` (configuration not stated): the “Percent Effect” value is listed as -8.397%.
In the case of `CCOc1nnc(CN(CC)CC(=O)Nc2c(F)cccc2F)s1`, the “Percent Effect” value is 97.11%.
In the case of `CCCN1CC2(CCN(c3ccc(C(C)=O)cn3)CC2)CC1C(=O)O` (configuration not stated) it was 10.16%.
As for `COCCN1CCN(c2nc(C3CCCC3)nc3c2cnn3C)CC1`, the figure is 8.561%; as for `CS(=O)(=O)N1CCOCC2(CN(Cc3nccs3)CCO2)C1.O=C(O)C(F)(F)F` (configuration not stated), 6.136%; as for `Cc1cc(=O)c2ccccc2n1CC1CCNC1` (configuration not stated), 4.531%.
`CCC1=N[C@@]2(CC[C@@H]3CN(C(=O)NCC(C)C)C[C@@H]32)C(=O)N1CC(C)C`: the “Percent Effect” value is reported as -11.82%.
As to `Cc1ccc(N2CCC(C(O)Cc3ccccc3)CC2)nn1` (configuration not stated), the “Percent Effect” value is listed as -17.42%.
On to `Cc1ccc(CN2Cc3c(C(=O)N(C)C)nn(C)c3C2)s1.O=C(O)C(F)(F)F`, for which the “Percent Effect” value was -8.124%.
In the case of `CC(OCCCNC(=O)c1cccnc1O)c1ccccc1` (configuration not stated) it was 95.41%.
As for `CNC(=O)C1(C)CN(Cc2cn(C)c3ccc(F)cc23)CCO1` (configuration not stated), the figure is 119.3%; as for `CCN(C)c1ccc(CNC(=O)c2ccc(NC(N)=O)cc2)cc1F`, -59.71%.
As for `Cc1nnc(CN2CCC(N(C)Cc3nnc(C4CC4)n3C)C2)o1` (configuration not stated), the figure is -3.428%; as for `Cc1nc(CN(C)Cc2cn[nH]c2-c2ccc(F)cc2)c[nH]1`, 20.15%; as for `CC(C)n1ccnc1CN1C(=O)OC[C@@H]1c1ccccc1`, 11.77%.
Take `CCOCc1ncn2c1CN(S(=O)(=O)c1ccc(OC)cc1)CC2`: the “Percent Effect” value is on record as 3.877%.
As for `CN(C)CCN(Cc1ccc(Cl)cc1)C(=O)c1cnccn1`, the figure is -5.634%.
In the case of `CCn1c(CN(C)C)nnc1C1CCN(Cc2cccc(OC)c2)CC1` it was 12.38%; in that of `CC(C)n1nc(CNc2ncccn2)c2c1CN(C1CCOCC1)CC2.O=C(O)C(F)(F)F`, 3.818%.
Consider `Cc1cc(NC(=O)Cn2cnc(-c3cccs3)cc2=O)sn1`, for which the “Percent Effect” value is listed as 24.65%.
On to `COc1ccc(Br)cc1CN(C)C(C)c1nc(C(C)C)no1` (configuration not stated), for which the “Percent Effect” value was determined as 18.35%.
Turning to `CCn1nc(C)cc1C(=O)NCc1noc(C(C)(C)C)n1`, the “Percent Effect” value is on record as 104.1%.
In the case of `COCCCN1CCN(C(=O)C(c2cccc(F)c2)N(C)C)CC1` (configuration not stated) it was -8.976%; in that of `COc1cc(F)c(C(C)NC(=O)c2cccnc2C)cc1OC` (configuration not stated), -13.32%.
As for `CC(C)COC(C)C(=O)N1CCN(S(C)(=O)=O)CC1` (configuration not stated), the figure is -15.22%.
Take `CN(C)C(=O)c1cccnc1-c1ccc2c(c1)OCCO2`: the “Percent Effect” value is recorded as -4.201%.
For the molecule `CC(=O)N1CCOC2(CCN(C(=O)c3cnoc3C)CC2)C1`, the “Percent Effect” value is on record as 6.241%.
Consider `Cc1nnsc1CNC(=O)Nc1cccc(N2CCN(C)C2=O)c1`, for which the “Percent Effect” value is reported as -31.37%.
With `CN1CCN(c2cnn(Cc3ccc(S(C)(=O)=O)cc3)c(=O)c2)CC1`, the “Percent Effect” value amounted to 4.016%.
For the molecule `COCc1cc(N(C)Cc2ncnn2C)nc(C(C)(C)C)n1`, the “Percent Effect” value turned out to be -13.36%.
In the case of `CC(C)COC(C)C(=O)NCCNC(=O)C(C)C` (configuration not stated) it was 90.67%; in that of `CCCNC(=O)CNc1ccc(C(=O)N2CCCCC2C)cc1C` (configuration not stated), -8.167%; in that of `Cc1ccsc1CNC(=O)CSc1nnc[nH]1`, -7.3%.
As for `CCO[C@@H]1C[C@H]2CN(S(=O)(=O)c3cccs3)CCN2C1.O=C(O)C(F)(F)F`, the figure is -4.424%.
As for `NC(=O)c1cnc(NC2CCC(c3ccccc3)CC2)c(Cl)c1` (configuration not stated), the figure is -13.17%; as for `Cn1cc(CNC(=O)NCCOc2ccc(F)c(F)c2)cn1`, -13.41%; as for `CCc1n[nH]c(C2CN(C(=O)c3ccc(Cl)cn3)CCO2)n1` (configuration not stated), 105.2%.

Source of the values: ChEMBL document CHEMBL3988442, “University of Dundee, Small-Polar-MMV Screening Library” (2021).
